Active and inactive are the calls of the source. Unless noted, the rule behind the calls is not given here.
Tests used:
[1] = anti-His antibody binders, primary screen, artefact control for SMM control protein annotation, biochemical, small-molecule microarray, 635 nm fluorescence (AID 1128); conditions: anti-His Alexa647 antibody binding, higher = more signal;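 note: score merges feature fluorescence with signal-to-noise for each printed compound spot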
[2] = test system: Human papillomavirus type 1a E7 protein (residues 1-88); experiment: HPV1a E7 small-molecule binders, primary screen, biochemical, small-molecule microarray, residues 1-88, 635 nm (AID 1129); conditions: small-molecule microarray binding, fluorescence 635 nm; higher = more signal
[3] = biological target: Focal adhesion kinase 1 (Homo sapiens) (UniProt Q05397); experiment: small-molecule microarray binders of FAK, primary screen, biochemical, 635/667 nm fluorescence, BSA, DTT (AID 1130); conditions: PTK2 binding, 635 nm fluorescence, higher = more signal;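 note: composite of spot emission at 667 nm and signal to noise over triplicate slides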
Chain of Focal adhesion kinase 1 (Homo sapiens) (Q05397 whole entry, looked up): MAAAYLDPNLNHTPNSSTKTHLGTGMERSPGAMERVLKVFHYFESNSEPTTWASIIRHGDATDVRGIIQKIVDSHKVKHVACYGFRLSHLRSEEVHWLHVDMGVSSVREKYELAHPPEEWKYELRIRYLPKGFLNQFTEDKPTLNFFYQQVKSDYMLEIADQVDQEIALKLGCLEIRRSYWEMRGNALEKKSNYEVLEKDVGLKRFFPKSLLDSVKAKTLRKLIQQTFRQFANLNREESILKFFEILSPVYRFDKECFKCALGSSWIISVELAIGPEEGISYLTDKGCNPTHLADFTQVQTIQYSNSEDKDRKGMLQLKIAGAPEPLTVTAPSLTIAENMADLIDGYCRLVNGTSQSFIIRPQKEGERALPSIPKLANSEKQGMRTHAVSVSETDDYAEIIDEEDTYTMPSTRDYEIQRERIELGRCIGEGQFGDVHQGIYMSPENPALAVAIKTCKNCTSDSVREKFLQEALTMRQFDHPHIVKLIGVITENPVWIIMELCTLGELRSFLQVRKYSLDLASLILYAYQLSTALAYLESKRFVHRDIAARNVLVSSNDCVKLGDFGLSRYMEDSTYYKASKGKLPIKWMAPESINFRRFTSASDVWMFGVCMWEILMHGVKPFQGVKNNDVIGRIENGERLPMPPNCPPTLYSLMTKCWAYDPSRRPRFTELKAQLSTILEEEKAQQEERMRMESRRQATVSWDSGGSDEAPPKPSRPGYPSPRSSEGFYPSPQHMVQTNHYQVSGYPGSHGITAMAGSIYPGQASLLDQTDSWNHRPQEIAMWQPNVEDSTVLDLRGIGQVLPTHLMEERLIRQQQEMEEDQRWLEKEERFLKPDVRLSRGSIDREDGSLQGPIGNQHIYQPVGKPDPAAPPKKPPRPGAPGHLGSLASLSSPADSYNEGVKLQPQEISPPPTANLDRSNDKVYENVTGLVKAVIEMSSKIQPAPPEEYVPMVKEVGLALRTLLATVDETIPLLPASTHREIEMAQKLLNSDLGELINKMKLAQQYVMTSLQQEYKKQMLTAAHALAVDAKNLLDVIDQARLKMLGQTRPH

[4] = test system: Fibrinogen (Alexa647-labelled); experiment: fibrinogen binders on compound microarrays, profiling panel, artefact control for SMM control-protein annotation, biochemical, small-molecule microarray, 635/667 nm fluorescence (AID 1131); conditions: fibrinogen-A647 binding fluorescence, higher = more signal;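 note: z-score merges 667 nm fluorescence with per-spot signal-to-noise over triplicate slides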
[5] = biological target: Follistatin (Homo sapiens) (UniProt P19883); experiment: follistatin binders on small-molecule microarrays, primary screen, biochemical, small-molecule microarray, 635/667 nm fluorescence (AID 1132); conditions: FST binding, 635 nm fluorescence, higher = more signal
Chain of Follistatin (Homo sapiens) (P19883 whole entry, looked up): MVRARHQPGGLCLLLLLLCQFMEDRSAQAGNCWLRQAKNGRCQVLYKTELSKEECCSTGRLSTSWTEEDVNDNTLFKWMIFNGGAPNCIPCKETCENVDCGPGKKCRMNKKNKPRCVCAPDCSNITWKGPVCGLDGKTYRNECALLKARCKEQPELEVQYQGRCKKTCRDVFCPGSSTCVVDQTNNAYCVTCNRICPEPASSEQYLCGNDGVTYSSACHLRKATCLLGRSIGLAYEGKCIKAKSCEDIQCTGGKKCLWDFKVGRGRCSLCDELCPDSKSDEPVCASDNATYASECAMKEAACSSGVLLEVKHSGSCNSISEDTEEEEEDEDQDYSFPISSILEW

[6] = biological target: Fibroblast growth factor 2 (Homo sapiens) (UniProt P09038); experiment: FGF2 binders on small-molecule microarrays, primary screen, biochemical, small-molecule microarray, 635/667 nm fluorescence (AID 1133); conditions: small-molecule microarray binding, FGF2, fluorescence 635/667; higher = more signal
Chain of Fibroblast growth factor 2 (Homo sapiens) (P09038 whole entry, looked up): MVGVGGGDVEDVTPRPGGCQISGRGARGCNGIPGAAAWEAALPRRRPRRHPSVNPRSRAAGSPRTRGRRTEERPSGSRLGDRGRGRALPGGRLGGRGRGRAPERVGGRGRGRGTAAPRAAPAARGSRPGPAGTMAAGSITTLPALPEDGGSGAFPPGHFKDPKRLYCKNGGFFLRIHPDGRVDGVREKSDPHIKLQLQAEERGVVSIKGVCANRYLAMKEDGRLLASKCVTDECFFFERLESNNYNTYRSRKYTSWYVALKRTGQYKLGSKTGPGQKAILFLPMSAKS

[7] = mitochondrial membrane potential change in A549 cells, profiling panel, cell-based, JC-1 fluorescence, basal, 24 h, 100 nL (AID 1138); conditions: higher = more signal;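 note: A549 lung adenocarcinoma cells under basal conditions with no added stimulus; test concentration not given here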
Lefty1 = Lefty1 binders on small-molecule microarrays, primary screen, biochemical, small-molecule microarray, 635/667 nm fluorescence (AID 1139); conditions: small-molecule microarray binding, fluorescence 635/667; higher = more signal
[8] = test system: wheat germ agglutinin (Triticum aestivum), Alexa647-labelled; experiment: wheat germ agglutinin binders on compound microarrays, profiling panel, artefact control for SMM control-protein annotation, biochemical, small-molecule microarray, 635/667 nm fluorescence (AID 1140); conditions: WGA-A647 binding, 635 nm fluorescence, higher = more signal;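 note: score merges 667 nm feature emission with signal to noise over triplicate slides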
[9] = biological target: Luciferin 4-monooxygenase (Photinus pyralis) (UniProt P08659); experiment: firefly luciferase enzyme inhibitors, primary screen, biochemical, luminescence, purified enzyme, 2006 set (AID 1141); conditions: SteadyGlo luminescence, 30 min, higher = more signal, called active from +8 up or from −8 down;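 note: cell-free assay with purified firefly luciferase at 100 ng per well in PBS; test concentration not given here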
Chain of Luciferin 4-monooxygenase (Photinus pyralis) (P08659 whole entry, looked up): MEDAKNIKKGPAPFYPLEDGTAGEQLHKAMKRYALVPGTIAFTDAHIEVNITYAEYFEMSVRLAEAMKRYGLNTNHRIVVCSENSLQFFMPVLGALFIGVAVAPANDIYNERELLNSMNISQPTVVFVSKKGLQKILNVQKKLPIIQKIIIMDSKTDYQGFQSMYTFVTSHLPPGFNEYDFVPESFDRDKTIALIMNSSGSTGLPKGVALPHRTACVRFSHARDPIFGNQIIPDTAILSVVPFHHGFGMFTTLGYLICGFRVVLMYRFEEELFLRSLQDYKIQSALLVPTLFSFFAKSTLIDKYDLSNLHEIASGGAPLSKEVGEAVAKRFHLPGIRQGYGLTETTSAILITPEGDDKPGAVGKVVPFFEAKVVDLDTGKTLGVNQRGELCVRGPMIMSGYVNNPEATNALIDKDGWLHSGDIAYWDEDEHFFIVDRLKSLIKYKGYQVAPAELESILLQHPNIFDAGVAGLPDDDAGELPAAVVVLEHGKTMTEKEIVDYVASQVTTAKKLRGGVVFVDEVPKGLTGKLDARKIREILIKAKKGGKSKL

[10] = test system: Wnt5a (protein binding on small-molecule microarray); experiment: Wnt5a binders on small-molecule microarray, primary screen, biophysical, 635/667 nm fluorescence (AID 1142); conditions: 635 nm fluorescence, higher = more signal;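 note: fluorescence read at 667 nm with signal to noise per printed feature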
[11] = cell viability in Huh7 cells, primary screen, cytotoxicity control for HCV replication inhibitor project, CellTiter-Glo luminescence, basal, 48 h (AID 1143); conditions: Huh7 HCV replicon, higher = more signal, called active from +8 up or from −8 down;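 note: Huh7 hepatoma cells carrying a hepatitis C replication reporter with no stimulus; test concentration not given here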
[12] = P. aeruginosa biofilm formation inhibitors, primary screen, PAO1 strain, BacTiter-Glo luminescence, LB-PBS (AID 1144); conditions: 12 h, higher = more signal
[13] = CREB reporter modulators without forskolin, primary screen, cell-based, PC12, CRE-LacZ reporter, unstimulated (AID 1145); conditions: no forskolin, luminescence, 4.5 h, higher = more signal, called active from +8 up or from −8 down
[14] = CREB reporter modulators under forskolin, primary screen, cell-based, PC12, CRE-LacZ reporter, forskolin-stimulated (AID 1146); conditions: luminescence, 4.5 h, higher = more signal, called active from +8 up or from −8 down;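 note: PC12 cells with 6xCRE LacZ reporter stimulated by forskolin 10 µM; beta-galactosidase reporter signal reflecting CREB driven transcription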
[15] = biological target: Streptavidin (Streptomyces avidinii) (UniProt P22629); experiment: streptavidin binders on small-molecule microarray, primary screen, artefact control for SMM compound annotation, biophysical, 635/667 nm fluorescence (AID 1147); conditions: streptavidin binding, higher = more signal;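 note: signal reflects streptavidin binding to arrayed compounds as a control protein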
Chain of Streptavidin (Streptomyces avidinii) (P22629 whole entry, looked up): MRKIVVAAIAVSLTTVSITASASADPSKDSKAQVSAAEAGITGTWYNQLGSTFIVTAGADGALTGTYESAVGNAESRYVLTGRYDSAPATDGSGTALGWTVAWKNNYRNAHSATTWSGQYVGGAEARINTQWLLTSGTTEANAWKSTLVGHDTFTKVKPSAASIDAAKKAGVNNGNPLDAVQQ

[16] = small-molecule binders of probe aInhba, primary screen, biochemical, small-molecule microarray, 635/667 nm fluorescence (AID 1148); conditions: higher = more signal;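 note: score merges 667nm spot fluorescence with signal-to-noise for antibody binding to printed compounds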
Torsin-1A (Homo sapiens) [17] = biological target: Torsin-1A (Homo sapiens) (UniProt O14656); experiment: torsin A binders from cell lysate, primary screen, small-molecule microarray, wild-type, 635/667 nm (AID 1149); conditions: COS7 hTOR1A-WT lysate, 635 nm fluorescence, higher = more signal
Chain of Torsin-1A (Homo sapiens) (O14656 whole entry, looked up): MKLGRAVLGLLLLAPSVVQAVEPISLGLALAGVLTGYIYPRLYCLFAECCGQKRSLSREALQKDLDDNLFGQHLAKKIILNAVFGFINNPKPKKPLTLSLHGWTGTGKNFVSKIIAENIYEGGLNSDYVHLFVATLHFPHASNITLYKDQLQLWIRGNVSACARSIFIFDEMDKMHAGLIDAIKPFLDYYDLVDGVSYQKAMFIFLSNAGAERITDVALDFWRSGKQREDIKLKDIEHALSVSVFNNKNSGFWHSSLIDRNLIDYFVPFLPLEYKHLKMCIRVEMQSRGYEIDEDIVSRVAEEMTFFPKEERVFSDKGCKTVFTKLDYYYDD

Torsin-1A (Homo sapiens) [18] = biological target: Torsin-1A (Homo sapiens) (UniProt O14656); experiment: small-molecule binders of mutant TOR1A in lysate, primary screen, cell lysate, small-molecule microarray, COS7 lysate, 635/667 nm fluorescence (AID 1150); conditions: COS7 hTOR1A mutant lysate, 635 nm fluorescence, higher = more signal;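 note: score pools 667 nm emission and signal to noise measuring lysate protein binding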
[19] = test system: Sonic hedgehog protein (Shh); experiment: small-molecule binders of Shh protein, primary screen, biochemical, small-molecule microarray, 635/667 nm fluorescence (AID 1151); conditions: small-molecule microarray binding, 635 nm fluorescence; higher = more signal;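 note: Shh protein binding to compounds spotted on small-molecule microarray slides; score combines spot fluorescence intensity with signal-to-noise across triplicate slides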

Structure (SMILES)	composite z-score [1]	composite z-score [2]	composite z-score [3]	composite z-score [4]	composite z-score [5]	composite z-score [6]	z-score [7]	composite z-score (Lefty1)	composite z-score [8]	z-score [9]	composite z-score [10]	z-score [11]	z-score [12]	z-score [13]	z-score [14]	composite z-score [15]	composite z-score [16]	composite z-score (Torsin-1A (Homo sapiens) [17])	composite z-score (Torsin-1A (Homo sapiens) [18])	composite z-score [19]
CC(C)CNC(=O)[C@@H]1c2ccccc2C(=O)N(C2Cc3ccccc3C2)[C@H]1c1ccc(CO)cc1	0.245	0.516	-0.587	0.182	0.348	0.579	3.56	-0.499	-0.19	-0.843 (inactive)	-0.0027	-0.13 (inactive)	0.92 (inactive)	0.118 (inactive)	-0.748 (inactive)	-0.861	-0.106	-1.03	0.0877	0.436
COCCOC(=O)N1C(=O)[C@@]2(c3cc(C#CC4(O)CCCCCC4)ccc31)[C@H](c1ccc(OCCO)cc1)N1[C@H](c3ccccc3)[C@H](c3ccccc3)OC(=O)[C@H]1[C@@H]2C(N)=O	1.43	1.15	0.528	0.892	1.38	1.55	-1.27	1.38	0.613	-0.608 (inactive)	0.437	-4.15 (inactive)	0.323 (inactive)	0.468 (inactive)	0.595 (inactive)	0.213	0.0804	0.974	0.861	1.33
CCCCCCc1nc(-c2ccc(OC)nc2)cc2c1[Si](C(C)C)(C(C)C)OC2	-0.102	-0.493	-0.206	-0.137	-0.0974	-0.206	-1.46	-0.0037	-0.218	0.997 (inactive)	-0.446	-3.35 (inactive)	-0.757 (inactive)	-0.36 (inactive)	-0.565 (inactive)	0.151	-0.0963	-0.734	0.706	-0.0247
CCCC=C(CCC)[C@@H](NS(=O)(=O)c1ccc(Cl)cc1)c1ccccc1	1.12	-0.382	0.884	0.522	-0.883	-0.919	-0.576	-1.17	0.303	1.8 (inactive)	0.0207	-2.29 (inactive)	-0.527 (inactive)	0.197 (inactive)	0.261 (inactive)	0.489	0.0807	-0.721	-0.292	-1.12
COC(=O)[C@@]1(CCC(=O)OC(C)(C)C)N=C(c2ccc(OCCCO)cc2)O[C@H]1c1ccccc1CN=[N+]=[N-]	0.656	0.0163	-0.0599	0.0201	0.663	0.442	0.895	-0.756	0.249	-0.488 (inactive)	0.113	-2.35 (inactive)	-0.0281 (inactive)	1.94 (inactive)	-1.55 (inactive)	-0.139	0.241	-0.193	0.261	0.339
COCCOC(=O)N1C(=O)[C@@]2(c3cc(C#CC4=CCCCC4)ccc31)[C@H](c1ccc(OCCO)cc1)N1[C@H](c3ccccc3)[C@H](c3ccccc3)OC(=O)[C@H]1[C@@H]2C(=O)N1CCCCCCC1	1.11	0.929	0.267	0.818	1.41	1.42	-0.744	1.21	0.743	-2.78 (inactive)	0.266	-4.59 (inactive)	-1.17 (inactive)	-0.698 (inactive)	-1.13 (inactive)	0.945	1.05	0.984	0.84	1.91
CC(C)[Si](C#CCCCC#N)(O[C@H](c1ccccc1)c1cn([C@H](C)c2ccccc2)nn1)C(C)C	0.67	0.893	-0.0546	0.464	0.661	0.286	2.34	0.739	0.0425	-0.863 (inactive)	0.0952	-1.75 (inactive)	-0.0514 (inactive)	-0.23 (inactive)	0.301 (inactive)	0.492	0.0183	0.0529	0.28	1.09
O=C1O[C@H](c2ccccc2)[C@H](c2ccccc2)N2[C@H]1[C@@H](C(=O)NC[C@H](O)c1ccccc1)[C@]1(C(=O)Nc3ccc(C#CCCO)cc31)[C@H]2c1ccccc1OCCO	1.6	1.18	0.746	0.812	1.1	0.419	-0.223	1.39	0.593	0.597 (inactive)	-0.24	-1.9 (inactive)	-0.491 (inactive)	-0.141 (inactive)	-0.27 (inactive)	-0.0243	0.0633	0.898	1.01	1.97
COCCOC(=O)N1C(=O)[C@@]2(c3cc(C#Cc4ccc(OC)cc4)ccc31)[C@H](C(=O)N1CCCCCCC1)[C@H]1C(=O)O[C@H](c3ccccc3)[C@H](c3ccccc3)N1[C@@H]2c1ccccc1OCCO	0.32	1.21	0.628	0.495	1.49	1.54	-0.864	1.62	0.614	0.197 (inactive)	1.15	-0.751 (inactive)	-1.4 (inactive)	-1.42 (inactive)	0.323 (inactive)	1.53	1.59	1.43	1.18	1.9

From PubChem BioAssay
